Bioassay records: PubChem, Sanford-Burnham Center for Chemical Genomics
Compounds with a hit are over-represented: about 28% of the library has one in this group of screens.
CD11b adhes enh = enhancers of CD11b/CD18 adhesion to fibrinogen, primary screen, K562 cells, luminescence | ATPlite luminescence | 0.07% of 93,000 active | activation, % at 10 µM | Integrin beta-2 (Homo sapiens) + Integrin alpha-M (Homo sapiens), P05107+P11215;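 active = 10 µM primary screen giving 50% or more activity, confirmed by 40% or more on retest at that dose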
CYP2C9 inh = blockers of cytochrome P450 2C9 activity – biochemical, luminescence, ADME assay, primary screen; P11712; CYP2C9 Supersomes, luciferin-H conversion; inhibition, % at 5 µM; 20% of 96,000 active; AID 777, 2007;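 active = blocking of liver enzyme CYP2C9 beyond about 50% at 5 µM, limit read from the data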
Target sequence (P11712 whole entry, looked up): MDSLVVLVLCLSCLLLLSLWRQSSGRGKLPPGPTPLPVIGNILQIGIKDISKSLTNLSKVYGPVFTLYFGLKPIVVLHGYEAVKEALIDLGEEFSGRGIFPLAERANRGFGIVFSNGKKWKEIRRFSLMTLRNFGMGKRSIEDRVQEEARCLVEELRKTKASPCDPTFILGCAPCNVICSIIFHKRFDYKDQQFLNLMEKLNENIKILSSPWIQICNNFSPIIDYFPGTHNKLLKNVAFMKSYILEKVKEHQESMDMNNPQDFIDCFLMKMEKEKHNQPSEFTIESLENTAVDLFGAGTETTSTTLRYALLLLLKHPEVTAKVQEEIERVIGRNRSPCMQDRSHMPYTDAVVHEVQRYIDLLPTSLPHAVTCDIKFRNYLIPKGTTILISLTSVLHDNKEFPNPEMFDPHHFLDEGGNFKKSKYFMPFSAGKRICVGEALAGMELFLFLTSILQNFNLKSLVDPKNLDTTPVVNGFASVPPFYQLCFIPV
CYP2C19 inh = blockers of cytochrome P450 2C19 activity – biochemical, luminescence, ADME assay, primary screen. 21% of 96,000 active. P33261. CYP2C19 Supersomes, luciferin-H EGE luminescence, 30 min. inhibition, % at 5 µM;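 active = CYP2C19 inhibition above a set limit at 5 µM in the primary screen, cut at about 50% in these data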
Mac1 fbg inh = inhibitors of CD11b/CD18 adhesion to fibrinogen, primary screen, K562 cells, luminescence | Integrin beta-2 (Homo sapiens) + Integrin alpha-M (Homo sapiens), P05107+P11215 | ATPlite luminescence; Mn2+ added to activate the integrin | inhibition, % at 10 µM | 0.54% of 93,000 active | AID 1497, 2009;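 active = primary inhibition of 50% or more at 10 µM, then 40% or more on retest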
CYP2C19 activ = human CYP2C19 activators, primary screen, biochemical, luminescence | Cytochrome P450 2C19 (Homo sapiens), P33261 | recombinant CYP2C19, luciferin-H EGE luminescence; active compounds read high; 0 = fully inhibited enzyme, 1 = untreated enzyme | activation factor at 5 µM | 96,000 tested, under 10 active;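 active = activation factor of at least 2 at 5 µM in the primary screen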
CYP2C9 activ = human CYP2C9 activators, primary screen, biochemical, luminescence; Cytochrome P450 2C9 (Homo sapiens), P11712; recombinant CYP2C9, luciferin-H conversion; active compounds read high; factor 1 = untreated enzyme, 0 = blocked; activation factor at 5 µM; 1.4% of 96,000 active; AID 1024, 2008;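 active = activation factor of 2 or more for CYP2C9 at a 5 µM dose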
A number is an active result; . = inactive; / = no result given.

SMILES	CD11b adhes enh	CYP2C9 inh	CYP2C19 inh	Mac1 fbg inh	CYP2C19 activ	CYP2C9 activ
Cn1c(CSCc2ccc(F)cc2)nnc1SCC(=O)N1CCN(c2ccccc2)CC1	.	.	.	.	.	.
COC(=O)NCCOC(=O)N(O)c1ccc(Br)cc1	.	.	68	.	.	.
O=C(N/N=C\c1ccccc1)c1sccc1-n1cccc1	/	.	.	/	.	.
Cc1cc(N2C(=O)C(O)=C(C(=O)c3ccco3)C2c2cccnc2)no1 (centres undefined)	.	.	.	.	.	.
CC(=O)c1ccc(OCC(O)CN2CCN(c3ccccn3)CC2)cc1 (centres undefined)	.	.	.	.	.	.
CC(N1CCOC1=O)S(=O)(=O)c1ccccc1 (centres undefined)	.	.	.	.	.	.
COc1ccc(Oc2nc(C)cc(C)c2S(C)(=O)=O)cc1	/	.	.	/	.	.
O=C1CC(C(=O)Nc2ccc(F)c(Cl)c2)N=C(N2CCCCC2)N1 (centres undefined)	.	.	.	.	.	.
O=C(CN1CCN(S(=O)(=O)c2ccccc2)CC1)Nc1ccc(Cl)c(Cl)c1	.	.	77.1	.	.	.
O=C(Nc1ccccc1N1CCCC1)c1ccc(Br)o1	.	53	57	.	.	.
O=C1Oc2ccccc2C2(O)C3CCCCCC3C12 (centres undefined)	.	.	95	.	.	.
COc1ccc(CCC(=O)N2CCc3ccccc32)cc1	.	.	59.7	.	.	.
O=C(c1ccccc1F)N1CCN(c2cccc(C(F)(F)F)c2)CC1	.	63	91	.	.	.
CC(=O)OCCCN1C(=O)c2ccc(Br)cc2C1=O	.	.	56.7	.	.	.
c1ccc(N2CCN(c3cnc4ccccc4n3)CC2)cc1	.	.	51	.	.	.
N#Cc1ccc(CSc2nnc(-c3ccncc3)n2CCc2ccccc2)cc1	.	54	61	.	.	.
CCOC(=O)c1[nH]c(C)c(C(=O)NCCN2CCOCC2)c1C	.	.	.	.	.	.
C/C(=N/NS(=O)(=O)c1ccc(F)cc1)c1ccc(NC(=O)c2ccc(C)o2)cc1	.	94.9	.	.	.	.
COc1cc(C(=O)OCC(=O)c2c[nH]c3ccccc23)ccc1OCC(=O)N1CCOCC1	.	77.5	51.0	.	.	.
CCOc1ccc(NC(=O)CN2CCN(CC(=O)Nc3ccc(F)cc3)CC2)cc1	/	.	.	/	.	.
Cc1ccc2c(C)nc(NC3=NCN(CCc4ccccc4)CN3)nc2c1	.	.	.	.	.	.
CCOc1ccc(CCNC(=O)CN(C)S(=O)(=O)c2cccc3nsnc23)cc1OCC	.	.	.	.	.	.
Cc1ccc2c(c1)CCCN2C(=O)c1ccc2c(c1)OCO2	.	.	90	.	.	.
Cc1cc(C)n(C(=O)CCCCCCCCC(=O)n2nc(C)cc2C)n1	/	58	71	/	.	.
CC1(C)Cc2c(c(-c3ccccc3)nc3[nH][nH]c(=O)c23)CO1	.	.	57	.	.	.
SMILES	CD11b adhes enh	CYP2C9 inh	CYP2C19 inh	Mac1 fbg inh	CYP2C19 activ	CYP2C9 activ
COc1ccc(-c2noc(CN3CCOCC3)n2)cc1OC	.	.	.	.	.	.
O=C(/C=C/c1ccc(F)cc1)c1ccccc1Br	.	/	/	.	/	/
CCCCC(=O)NC1=C(C(=O)OC)SCC1	.	/	/	.	/	/
O=C(O)c1ccc(NC(CSCc2ccc(F)cc2)C(=O)O)c([N+](=O)[O-])c1 (centres undefined)	.	90.4	.	.	.	.
Cc1ccc(NC(=O)c2ccc(N3CCOCC3)c([N+](=O)[O-])c2)cc1S(=O)(=O)N1CCOCC1	.	/	/	.	/	/
COC(=O)C1=C(CSc2nccn2C)NC(=O)NC1c1cc(C)ccc1C (centres undefined)	.	.	.	.	.	.
NC/C(=N\O)c1ccc(Cl)cc1Cl	.	52	80	.	.	.
COc1cccc(CN(C(=O)c2cc3ccccc3oc2=O)C2CC2)c1	.	.	79.4	.	.	2.4
O=C1C(=O)N(c2cccc(Cl)c2)C(c2ccccc2[N+](=O)[O-])/C1=C(\O)c1ccccc1 (centres undefined)	/	86	.	/	.	.
Cc1ccc(Sc2ncccc2COC(=O)Nc2c(C)cccc2C)cc1	.	.	.	.	.	.
COc1ccc(C)cc1NC(=O)COC(C)=O	.	.	.	.	.	.
C#CC1(O)CC(C)N(C)C(C)C1 (centres undefined)	/	.	.	/	.	.
CC(C)Sc1nc2c(c(=O)[nH]1)C(c1cccs1)C1=C(CC(C)(C)CC1=O)N2 (centres undefined)	.	68	.	.	.	.
O=C(COC(=O)C1(c2ccccc2)CC1)N1CCN(c2ccc(F)cc2)CC1	.	.	77	.	.	.
Cc1ccc2c(CC(=O)OCc3nc(N)nc(Nc4ccccc4C)n3)coc2c1	.	.	.	.	.	.
CCn1c(SCC(=O)Nc2cccc(NC(=O)c3ccco3)c2)nnc1-c1cccs1	.	65	56	.	.	.
O=C(NCc1ccccn1)/C(=N/O)c1ccccc1	.	.	.	.	.	.
CN(c1ccccc1C(=O)N1CCc2ccccc2C1)S(C)(=O)=O	.	83.5	93.2	.	.	.
O=C(Nc1ccc(-c2nnco2)cc1)c1ccccc1	.	77.0	83.4	.	.	.
COc1ccccc1N1CCN(C2CCN(S(=O)(=O)c3ccc4ccccc4c3)CC2)CC1	.	.	.	.	.	.
Cn1cnnc1Sc1cc(N2CCN(S(=O)(=O)c3ccc(Cl)c(Cl)c3)CC2)ccc1[N+](=O)[O-]	.	88.8	99.7	.	.	.
Cc1cc(=O)oc2cc(OCC3CC(c4ccc(N(C)C)cc4)=NO3)ccc12 (centres undefined)	.	.	.	.	.	.
O=C(Cn1cc(C(F)(F)F)ccc1=O)N1CCN(S(=O)(=O)c2ccc(Cl)cc2)CC1	.	.	.	.	.	.
COc1ccc(/C=N/NC(=O)CSc2n[nH]c(=O)[nH]c2=O)cc1	.	/	/	.	/	/
CCc1ccccc1NC(=O)CSc1nnc([C@H](CCSC)NC(=O)OC(C)(C)C)o1	.	65	51	.	.	.
SMILES	CD11b adhes enh	CYP2C9 inh	CYP2C19 inh	Mac1 fbg inh	CYP2C19 activ	CYP2C9 activ
Cc1ccccc1-n1c(=O)cc(N2CCN(Cc3ccccc3)CC2)[nH]c1=O	.	.	.	.	.	.
COC(=O)[C@H](CCSC)NC(=O)Nc1ccc(C)cc1C	.	.	52	.	.	.
O=C(c1ccc(F)cc1)C1CCN(C(=S)Nc2ccccc2)CC1	/	.	.	/	.	.
CC1CCC2(CC1)N=C(N)Nc1nc3ccccc3n12 (centres undefined)	/	.	.	/	.	.
COc1cc2ncnc(NCc3ccccc3C)c2cc1OC	.	.	.	.	.	.
CCn1c(C(C)NC(=O)c2cccs2)nc2ccccc21 (centres undefined)	.	51.8	.	.	.	.
